# From the supplement of paper PMC8728848
# Many of the other results were omitted from the sample, so the strongest signals are more common in it than they were.
# B1: Layilin (Mus musculus), Q8C351 (protein)
# chain: MQPGAALQAMLLAVLLAKPRDSKGRLLSASDLDPRGGQLVCRGGTRRPCYKVIYFHDAFQRLNFEEAKETCMEDGGQLVSIETEDEQRLIEKFIENLLASDGDFWIGLKRLEEKQSNNTACQDLYAWTDGSTSQFRNWYVDEPSCGSEVCVVMYHQPSAPPGIGGSYMFQWNDDRCNMKNNFICKYHDDKPSTTPSIWPGGEATEPATPLLPEETQKEDTKETFKERREAALNLAYILIPSIPLFLLLVVTSAVCWVWICRRKREQTDPSTKEQHTIWPTPRQENSPNLDVYNVIRKQSEADLAEPRPDLKNISFRVCSGEAMPDDMSCDYENIAVNPSESGFVTLASMESGFVTNDIYEFSPDRMGRSKESGWVENEIYY
# Key:
# Experiment in all cases: glycan array binding signal (z-score within array); higher = stronger binding
# Conditions in all cases: glycan notation: IUPAC condensed, linker removed
# [1] = biological target: Fuc(a1-2)Gal(b1-3)GalNAc(b1-4)[Neu5Ac(a2-3)]Gal(b1-4)Glc
# Outline: (§1)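 The binding signal is a Z-score computed within each array and averaged over linkers. Arrays of the same protein sequence at different concentrations or buffers were also averaged together. Data originate from 3228 arrays in the Consortium for Functional Glycomics database, kept only where the protein sequence was available.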
# [2] = biological target: Fuc(a1-2)Gal(b1-4)[Fuc(a1-3)]GlcNAc(b1-3)GalNAc
# Outline: as §1
# [3] = biological target: Fuc(a1-2)[GalNAc(a1-3)]Gal(b1-4)[Fuc(a1-3)]GlcNAc(b1-3)GalNAc
# Outline: as §1
# [4] = biological target: Fuc(a1-3)[Gal(b1-4)]GlcNAc(b1-2)Man(a1-3)[Fuc(a1-3)[Gal(b1-4)]GlcNAc(b1-2)Man(a1-6)]Man(b1-4)GlcNAc(b1-4)GlcNAc
# Outline: as §1
# [5] = biological target: Fuc(a1-3)[Gal(b1-4)]GlcNAc(b1-2)Man(a1-3)[Fuc(a1-3)[Gal(b1-4)]GlcNAc(b1-2)Man(a1-6)]Man(b1-4)GlcNAc(b1-4)[Fuc(a1-6)]GlcNAc
# Outline: as §1
# Gal(a1-3)Gal(b1-3)GlcNAc = biological target: Gal(a1-3)Gal(b1-3)GlcNAc
# Outline: as §1
# [6] = biological target: Gal(a1-4)Gal(b1-4)GlcNAc(b1-3)Gal(b1-4)Glc
# Outline: as §1
# [7] = biological target: Gal(b1-3)GlcNAc(b1-3)Gal(b1-4)GlcNAc(b1-6)[Gal(b1-3)GlcNAc(b1-3)]Gal(b1-4)Glc
# Outline: as §1
# [8] = biological target: Gal(b1-3)[Fuc(a1-4)]GlcNAc(b1-2)Man(a1-3)[Gal(b1-3)[Fuc(a1-4)]GlcNAc(b1-2)Man(a1-6)]Man(b1-4)GlcNAc(b1-4)[Fuc(a1-6)]GlcNAc
# Outline: as §1
# [9] = biological target: Gal(b1-4)GlcNAc(b1-2)Man(a1-3)Man(b1-4)GlcNAc(b1-4)GlcNAc
# Outline: as §1
# [10] = biological target: Gal(b1-4)GlcNAc(b1-2)Man(a1-3)[Gal(b1-4)GlcNAc(b1-2)Man(a1-6)]Man(b1-4)GlcNAc(b1-4)GlcNAc
# Outline: as §1
# [11] = biological target: Gal(b1-4)GlcNAc(b1-2)Man(a1-6)Man(b1-4)GlcNAc(b1-4)GlcNAc
# Outline: as §1
# [12] = biological target: Gal(b1-4)GlcNAc(b1-2)[Gal(b1-4)GlcNAc(b1-6)]Man(a1-6)[GlcNAc(b1-4)][Gal(b1-4)GlcNAc(b1-2)Man(a1-3)]Man(b1-4)GlcNAc(b1-4)GlcNAc
# Outline: as §1
# Gal3S(b1-4)GlcNAc6S = biological target: Gal3S(b1-4)GlcNAc6S
# Outline: as §1
# Gal3S6S(b1-4)GlcNAc = biological target: Gal3S6S(b1-4)GlcNAc
# Outline: as §1
# Gal6S(b1-3)GlcNAc = biological target: Gal6S(b1-3)GlcNAc
# Outline: as §1
# GalNAc(b1-3)GalNAc = biological target: GalNAc(b1-3)GalNAc
# Outline: as §1
# [13] = biological target: Glc(a1-4)Glc(a1-4)Glc(a1-4)Glc
# Outline: as §1
# [14] = biological target: GlcNAc(a1-4)Gal(b1-4)GalNAc
# Outline: as §1
# [15] = biological target: GlcNAc(a1-4)Gal(b1-4)GlcNAc(b1-3)Gal(b1-4)GlcNAc
# Outline: as §1
# [16] = biological target: GlcNAc(b1-3)Gal(b1-3)GalNAc
# Outline: as §1
# [17] = biological target: GlcNAc(b1-3)Gal(b1-4)GlcNAc(b1-3)Gal(b1-4)GlcNAc
# Outline: as §1
# GlcNAc(b1-3)Man = biological target: GlcNAc(b1-3)Man
# Outline: as §1
# Kdn(a2-3)Gal(b1-3)GlcNAc = biological target: Kdn(a2-3)Gal(b1-3)GlcNAc
# Outline: as §1
# [18] = biological target: Man(a1-2)Man(a1-3)[Man(a1-2)Man(a1-6)]Man(a1-6)[Man(a1-2)Man(a1-2)Man(a1-3)]Man(b1-4)GlcNAc(b1-4)GlcNAc
# Outline: as §1
# [19] = biological target: Neu5Ac(a2-3)Gal(b1-4)GlcNAc(b1-3)Gal
# Outline: as §1
# [20] = biological target: Neu5Ac(a2-3)Gal(b1-4)GlcNAc(b1-3)Gal(b1-4)[Fuc(a1-3)]GlcNAc
# Outline: as §1
# [21] = biological target: Neu5Ac(a2-3)Gal(b1-4)[Fuc(a1-3)]GlcNAc(b1-3)Gal(b1-4)GlcNAc
# Outline: as §1
# [22] = biological target: Neu5Ac(a2-3)Gal(b1-4)[Fuc(a1-3)]GlcNAc(b1-3)Gal(b1-4)[Fuc(a1-3)]GlcNAc(b1-3)Gal(b1-4)[Fuc(a1-3)]GlcNAc
# Outline: as §1
# [23] = biological target: Neu5Ac(a2-3)Gal(b1-4)[Fuc(a1-3)]GlcNAc(b1-3)GalNAc
# Outline: as §1
# [24] = biological target: Neu5Ac(a2-3)Gal(b1-4)[Fuc(a1-3)]GlcNAc(b1-6)[Gal(b1-3)]GalNAc
# Outline: as §1
# [25] = biological target: Neu5Ac(a2-3)Gal6S(b1-4)[Fuc(a1-3)]GlcNAc
# Outline: as §1
# [26] = biological target: Neu5Ac(a2-3)[GalNAc(b1-4)]Gal(b1-4)GlcNAc(b1-3)GalNAc
# Outline: as §1
# Neu5Ac(a2-6)Gal(b1-4)Glc = biological target: Neu5Ac(a2-6)Gal(b1-4)Glc
# Outline: as §1
# [27] = biological target: Neu5Ac(a2-6)Gal(b1-4)GlcNAc(b1-2)Man(a1-3)[GlcNAc(b1-2)Man(b1-4)GlcNAc(b1-2)Man(a1-6)]Man(b1-4)GlcNAc(b1-4)GlcNAc
# Outline: as §1
# [28] = biological target: Neu5Ac(a2-6)Gal(b1-4)GlcNAc(b1-2)Man(a1-6)Man(b1-4)GlcNAc(b1-4)GlcNAc
# Outline: as §1
# Neu5Ac(a2-6)GalNAc = biological target: Neu5Ac(a2-6)GalNAc
# Outline: as §1
# [29] = biological target: Neu5Ac(a2-6)GlcNAc(b1-4)GlcNAc(b1-4)GlcNAc
# Outline: as §1
# [30] = biological target: Neu5Gc(a2-3)Gal(b1-3)GlcNAc
# Outline: as §1
binder,measurement,setting,value
B1,glycan array binding signal (z-score),[1],-0.101
same,glycan array binding signal (z-score),[2],4.74
same,glycan array binding signal (z-score),[3],2.16
same,glycan array binding signal (z-score),[4],-0.753
same,glycan array binding signal (z-score),[5],1.43
same,glycan array binding signal (z-score),Gal(a1-3)Gal(b1-3)GlcNAc,-0.17
same,glycan array binding signal (z-score),[6],3.88
same,glycan array binding signal (z-score),[7],-0.423
same,glycan array binding signal (z-score),[8],7.71
same,glycan array binding signal (z-score),[9],-0.41
same,glycan array binding signal (z-score),[10],-0.504
same,glycan array binding signal (z-score),[11],-0.753
same,glycan array binding signal (z-score),[12],-0.619
same,glycan array binding signal (z-score),Gal3S(b1-4)GlcNAc6S,-0.103
same,glycan array binding signal (z-score),Gal3S6S(b1-4)GlcNAc,-0.561
same,glycan array binding signal (z-score),Gal6S(b1-3)GlcNAc,-0.243
same,glycan array binding signal (z-score),GalNAc(b1-3)GalNAc,-0.932
same,glycan array binding signal (z-score),[13],-0.492
same,glycan array binding signal (z-score),[14],-1.4
same,glycan array binding signal (z-score),[15],5.27
same,glycan array binding signal (z-score),[16],3.53
same,glycan array binding signal (z-score),[17],3.11
same,glycan array binding signal (z-score),GlcNAc(b1-3)Man,0.015
same,glycan array binding signal (z-score),Kdn(a2-3)Gal(b1-3)GlcNAc,-0.719
same,glycan array binding signal (z-score),[18],0.181
same,glycan array binding signal (z-score),[19],0.955
same,glycan array binding signal (z-score),[20],0.119
same,glycan array binding signal (z-score),[21],-0.212
same,glycan array binding signal (z-score),[22],2.92
same,glycan array binding signal (z-score),[23],1.82
same,glycan array binding signal (z-score),[24],4.15
same,glycan array binding signal (z-score),[25],-0.666
same,glycan array binding signal (z-score),[26],0.49
same,glycan array binding signal (z-score),Neu5Ac(a2-6)Gal(b1-4)Glc,0.086
same,glycan array binding signal (z-score),[27],1.47
same,glycan array binding signal (z-score),[28],-0.392
same,glycan array binding signal (z-score),Neu5Ac(a2-6)GalNAc,-0.757
same,glycan array binding signal (z-score),[29],0.077
same,glycan array binding signal (z-score),[30],0.013
